{"source": "PubChem BioAssay AID1461", "about": "(National Center for Advancing Translational Sciences (NCATS), 2008)", "note": "Among all 220,000 compounds or so, about 2,300 (1%) were called active. Not shown: some 6% with an inconclusive outcome. Many of the other results were omitted from the sample, so actives are more common in it than they were. Values without a mark were called inactive. Calls follow the shape of the dose curve; as a rule, active = well fitted inhibition curve with a large enough effect; inconclusive = small, poorly fitted or top-dose-only effect, or effect the other way; inactive = no such curve, though single readings can be large or run the other way. % is scaled to controls: 0 for no effect and ±100 for the full control effect; potency is read from the fitted curve at half-maximal effect."}
{"molecular_target": "Neuropeptide S receptor (Homo sapiens) (UniProt Q6W5P4)", "sequence (Q6W5P4 whole entry, looked up)": "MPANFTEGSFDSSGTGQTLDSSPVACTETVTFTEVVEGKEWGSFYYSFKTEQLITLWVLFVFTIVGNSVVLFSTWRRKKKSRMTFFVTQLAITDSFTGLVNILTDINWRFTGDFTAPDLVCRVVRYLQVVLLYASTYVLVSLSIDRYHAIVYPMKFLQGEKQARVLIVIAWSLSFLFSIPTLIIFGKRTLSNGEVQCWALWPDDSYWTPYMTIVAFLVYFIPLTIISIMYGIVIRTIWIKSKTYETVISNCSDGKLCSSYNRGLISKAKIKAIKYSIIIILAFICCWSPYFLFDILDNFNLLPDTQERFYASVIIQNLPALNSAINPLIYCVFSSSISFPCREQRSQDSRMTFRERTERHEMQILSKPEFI", "test": "qHTS Assay for Antagonists of the Neuropeptide S Receptor: cAMP Signal Transduction; also: nearly all actives have a fitted effect of over 50% in size", "settings": "CHO-NPSR cells, cAMP TR-FRET, antagonist mode; series mostly up to 38.3 µM; activity change, negative = inhibition: at the top concentration", "from_the_text": "NIH Chemical Genomics Center [NCGC] NIH Molecular Libraries Probe Production centers Network [MLPCN] MLPCN Grant: X01-DA026210-01 Assay Submitter (PI): Heilig, Markus Alexander NCGC Assay Overview: Neuropeptide S receptor (NPSR), previously known as GPR154, is a recently de-orphanized G protein coupled receptor. Its endogenous ligand is the 20 amino acids peptide Neuropeptide S (NPS). […] NPS and its receptor are found in various tissues. Specifically they are highly expressed in brain areas that have been implicated in modulation of arousal, stress and anxiety. Central administration of NPS in mice produces an unusual profile of activity by inducing wakefulness and arousal, while at the same time suppressing anxiety. Therefore, NPSR may represent a novel drug target for the treatment of sleep and anxiety disorders. To identify NPSR antagonists, we developed a cell-based cAMP assay. NPS can stimulate the production of cAMP in Chinese hamster ovary cells stably expressing NPS receptor. This change in intracellular cAMP level can be detected by a homogeneous LANCE cAMP assay based on the TR-FRET (time resolved fluorescence resonance energy transfer) between a europium-labeled cAMP tracer complex and a cAMP-specific antibody labeled with Alexa Fluor 647. The europium-labeled cAMP tracer complex is formed by the tight interaction between Biotin-cAMP (b-cAMP) and streptavidin labeled with Europium-W8044 chelate (Eu-SA). Light pulse at 320 nm excites the europium of the cAMP tracer and the energy emitted is transferred to the Alexa molecule bound to the cAMP antibody, generating a TR-FRET signal at 665 nm. Residual energy from the europium will produce a light at 620 nm. The native unlabeled cAMP from cell lysates competes with the europium-cAMP tracer for antibody binding and reversely reduces the emission signal of Alexa by interrupting FRET between the two labeled molecules. Both emission signals from the FRET donor (620 nm) and the acceptor (665 nm) can be detected by a plate reader in the TRF mode. Expression of result in fluorescence ratio (665 nm/620 nm) helps to normalize differences due to cell density and reagent dispensing. This assay was successfully optimized to a 1536-well plate format.\nNCGC Assay Protocol Summary: A Chinese hamster ovary (CHO) cell line stably expressing the NPS receptor (CHO-NPSR) was obtained from Dr. Heilig lab at NIAAA and maintained in F-12 Kaighn's media (Invitrogen, Carlsbad, CA, 21127) supplemented with 10 % FBS, 100 units/ml penicillin, 100 ug/ml streptomycin and 250 ug/ml geneticin at 37C, 5% CO2 in a humidified atmosphere. Before the assay, aliquots of cells were frozen and stored at -135C. The assay was performed in 1536-well format. Data are reported for both the ratio of the two emission wavelengths, and also for the component 'donor' channel, Em2=620. Data were normalized to the controls for basal activity (DMSO only) and 100% inhibition (No NPS control). IC50 values were determined from concentration-response data modeled with the standard Hill equation. NPS 1536-well assay protocol: (1) Fresh or frozen CHO-NPSR cells were suspended in F-12 Kaighn's media supplemented with 10 % FBS, 100 units/ml penicillin and 100 ug/ml streptomycin. Cells were plated at 4 ul/well (1200 cells) to white, tissue culture treated 1536-well plates, and then cultured at 37C, 5 % CO2 for 16 to 30 hours. (2) Add 23 nl/well of compound in DMSO solution. The final titration for each compound was between 0.6 nM and 46 uM. (3) Add 1 ul of stimulation reagent (1X HBSS buffer, 5 mM HEPES, 0.1% BSA, 500 uM RO-201724 (Sigma-Aldrich, B8279), 1.5% Alexa 647-labeled anti-cAMP antibody (from Perkin Elmer), 100 nM NPS) (4) Incubation at 37C, 5 % CO2 for 60 min. (5) Add 1 ul/well detection reagent. Detection reagent was prepared by adding biotin labeled cAMP (4%), streptavidin labeled with Europium-W8044 chelate (1.33%) and TritonX-100 (1%) to detection buffer. […]"}
{"molecule": "COCc1cc(=O)[nH]c(-c2ccc(C(F)(F)F)cc2)n1", "activity change, negative = inhibition": "-8.06%"}
{"molecule": "O=C(NNC(=S)NC1CC2CCC1C2)c1ccc(Cl)cc1", "note": "(configuration not stated)", "activity change, negative = inhibition": "-26.4%"}
{"molecule": "S=C(NCCc1ccccc1)Nc1ccccc1", "activity change, negative = inhibition": "-3.61%"}
{"molecule": "COc1ccc(/C(O)=C2/C(=O)C(=O)N(c3nc(C)c(C)s3)C2c2ccco2)cc1", "note": "(configuration not stated)", "Potency": "10 µM (active)"}
{"molecule": "Cc1ccc(C(O)P(=O)(OC(C)C)c2ccc(N(C)C)cc2)cc1", "note": "(configuration not stated)", "activity change, negative = inhibition": "7.66%"}
{"molecule": "CSCC[C@H](NC(=O)CCCn1nnc2ccccc2c1=O)C(=O)O", "activity change, negative = inhibition": "-7.89%"}
{"molecule": "COc1ccc(S(=O)(=O)Nc2ccc(O)c(Sc3nc4ccccc4s3)c2)cc1", "activity change, negative = inhibition": "-10.1%"}
{"molecule": "COc1cc2nc(Cl)nc(NCCO)c2cc1OC", "activity change, negative = inhibition": "4.49%"}
{"molecule": "COc1cc(/C=N/O)ccc1OCc1ccc([N+](=O)[O-])cc1", "activity change, negative = inhibition": "-0.175%"}
{"molecule": "CC(=O)O[C@]1(C(C)=O)CC[C@H]2[C@@H]3C=C(C)C4=CC(=O)CC[C@]4(C)[C@H]3CC[C@@]21C", "Potency": "3.98 µM (active)"}
{"molecule": "Cc1ccc(NC(=O)C/C(N)=N/O)cc1Cl", "activity change, negative = inhibition": "-0.778% [at 7.67 µM]"}
{"molecule": "Cc1cc(C)cc(NC(=O)NC2CCN(CC(=O)Nc3cccc(Cl)c3C)CC2)c1", "activity change, negative = inhibition": "-25.3%"}
{"molecule": "O=C(NCc1cccs1)c1cc(-c2ccccn2)nc2ccc(Br)cc12", "Potency": "10 µM (active)"}
{"molecule": "CCOC(=O)c1c(C)[nH]c2c1-c1ccccc1C(=O)C2=O", "activity change, negative = inhibition": "6.24%"}
{"molecule": "CSc1c(SCc2ccccc2)cnn(Cc2ccccc2)c1=O", "Potency": "10 µM (active)"}
{"molecule": "Cc1cc(C)c(C2C3=C(Nc4c2c(C)nn4-c2ccccn2)c2ccccc2C3=O)c(C)c1", "note": "(configuration not stated)", "Potency": "10 µM (active)"}
{"molecule": "COC(=O)c1cc(C(=O)OCC(=O)Nc2cc(C)on2)cc([N+](=O)[O-])c1", "activity change, negative = inhibition": "-14.2%"}
{"molecule": "Cn1c(SCC(=O)c2ccc(F)cc2)nnc1-c1ccccn1", "activity change, negative = inhibition": "-7.53%"}
{"molecule": "CCCCCCCCCCCCC(NC(C)=O)(C(=O)OCC)C(=O)OCC", "activity change, negative = inhibition": "40.3%"}
{"molecule": "COc1ccc(NC(=O)CCN2C(=O)/C(=C/c3ccc4c(c3)OCO4)SC2=S)cc1", "activity change, negative = inhibition": "3.47%"}
{"molecule": "Nc1ccc(N=Nc2ccccc2Cl)c(N)n1", "activity change, negative = inhibition": "-6.42%"}
{"molecule": "Cc1ccc(S(=O)(=O)/N=C(/NC(=S)Nc2c(C)n(C)n(-c3ccccc3)c2=O)c2ccccc2)cc1", "activity change, negative = inhibition": "-10.6%"}
{"molecule": "Nc1ccccc1Sc1cc(Cl)nnc1Cl", "activity change, negative = inhibition": "-25.8%"}
{"molecule": "O=c1[nH]nc(SCCS(=O)(=O)c2ccc(F)cc2)n1-c1ccccc1C(F)(F)F", "activity change, negative = inhibition": "13.4%"}
{"molecule": "NC(=O)N/N=C\\c1cccs1", "activity change, negative = inhibition": "14%"}
{"molecule": "O=C(/C=C/c1ccccc1[N+](=O)[O-])NCC1CCCO1", "note": "(configuration not stated)", "activity change, negative = inhibition": "12.9%"}
{"molecule": "O=C(Cn1nnc(N2CCCCC2)n1)c1ccc(Cl)c(Cl)c1", "activity change, negative = inhibition": "3.87%"}
{"molecule": "Cc1ccc(S(=O)(=O)N2CC(=O)Nc3ccccc32)cc1C", "activity change, negative = inhibition": "6.63% [at 46.1 µM]"}
{"molecule": "O=C(Nc1ccc(Cl)cc1)/C(=C1\\CCCN1)[N+](=O)[O-]", "activity change, negative = inhibition": "-27.6%"}
{"molecule": "Cc1noc(C)c1S(=O)(=O)Nc1cc(C(F)(F)F)ccc1N1CCOCC1", "activity change, negative = inhibition": "8.56%"}
{"molecule": "O=C(Nc1ccccc1)/C(=C/c1ccc([N+](=O)[O-])cc1)NC(=O)c1ccccc1", "activity change, negative = inhibition": "4.16%"}
{"molecule": "Cc1cccc2c1-c1sc(C(=O)NCCCN3CCc4ccccc4C3)cc1CO2", "activity change, negative = inhibition": "-16.1%"}
{"molecule": "COc1ccc(NC(=S)Nc2ccccc2Cl)cn1", "activity change, negative = inhibition": "9.18%"}
{"molecule": "O=C(Cn1cnc2ccccc2c1=O)Nc1cccc(S(=O)(=O)N2CCCCC2)c1", "activity change, negative = inhibition": "-8.02%"}
{"molecule": "CC(C)S(=O)(=O)c1csc(NC(=O)Nc2ccc(Cl)cc2)c1Cl", "activity change, negative = inhibition": "14.8% [at 7.67 µM]"}
{"molecule": "O=S(=O)(NCc1ccco1)c1cnc(Cl)c(Cl)c1", "activity change, negative = inhibition": "25.6% [at 7.67 µM]"}
{"molecule": "O=C(Cn1cnc2cc([N+](=O)[O-])ccc2c1=O)NC(=O)NCc1ccccc1", "activity change, negative = inhibition": "10.6%"}
{"molecule": "Cc1[nH]nc(-c2ccc(OCc3cnn(-c4ccccc4)c3)cc2O)c1Oc1ccc(Cl)cc1", "Potency": "10 µM (active)"}
{"molecule": "COc1ccc(Br)c2c1C(=O)CC2", "activity change, negative = inhibition": "-25.8%"}
{"molecule": "CCC(=O)NC(=S)Nc1ccc(NC(=O)c2ccco2)c(Cl)c1", "activity change, negative = inhibition": "-27.6%"}
{"molecule": "CC(C)Cn1c(CN(Cc2ccccc2)Cc2ccccc2)nc2c1c(=O)n(C)c(=O)n2C", "Potency": "12.6 µM (active)"}
{"molecule": "COc1ccc(C(=O)C2CCCN(Cc3ccc4nonc4c3)C2)c(C)c1", "note": "(configuration not stated)", "activity change, negative = inhibition": "-40.1%"}
{"molecule": "COc1ccc(C(=O)N/N=C2\\CCS(=O)(=O)c3ccc(F)cc32)cc1OC", "activity change, negative = inhibition": "-2.66%"}
{"molecule": "CCOC(=O)c1c(C)[nH]c(=S)c(C#N)c1-c1ccccc1", "Potency": "7.94 µM (active)"}
{"molecule": "O=C(Nc1ccccc1)Nc1nnc(COc2ccccc2F)s1", "activity change, negative = inhibition": "-5.72%"}
{"molecule": "COc1ccc(C2/C(=C(/O)c3ccccc3)C(=O)C(=O)N2c2ncccn2)cc1OC", "note": "(configuration not stated)", "activity change, negative = inhibition": "1.24%"}
{"molecule": "O=C(Nc1nc2ccc([N+](=O)[O-])cc2s1)c1ccncc1", "activity change, negative = inhibition": "-23.6%"}
{"molecule": "O=C(NCC(c1cccs1)N1CCOCC1)c1cc(-c2ccccn2)nc2ccccc12", "note": "(configuration not stated)", "activity change, negative = inhibition": "7.93%"}
{"molecule": "NC(=S)Nc1c(Cl)cccc1Cl", "activity change, negative = inhibition": "7.17% [at 7.67 µM]"}
{"molecule": "Cc1cccc2cc(CN(Cc3nnnn3Cc3ccccc3)C3CCCC3)c(=O)[nH]c12", "activity change, negative = inhibition": "-29.8% [at 46.1 µM]"}
{"molecule": "C=CCCN(Cc1ccccc1)S(=O)(=O)c1ccccc1Br", "activity change, negative = inhibition": "-39.7%"}
{"molecule": "COc1ccc(C(CCN(Cc2ccc(OC)c(OC)c2)C(=O)CCl)c2ccccc2)cc1", "note": "(configuration not stated)", "Potency": "5.01 µM (active)"}
